Bioassay records (PubChem)
AHR act – activators of human aryl hydrocarbon receptor | 2.5% of 320,000 active | P35869 | activation, % at 5 µM | AHR-responsive luciferase reporter cells, luminescence; in the data active means activation above about 47%;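 further: 0% = vehicle wells and 100% = reference agonist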
Target sequence (P35869 whole entry, looked up): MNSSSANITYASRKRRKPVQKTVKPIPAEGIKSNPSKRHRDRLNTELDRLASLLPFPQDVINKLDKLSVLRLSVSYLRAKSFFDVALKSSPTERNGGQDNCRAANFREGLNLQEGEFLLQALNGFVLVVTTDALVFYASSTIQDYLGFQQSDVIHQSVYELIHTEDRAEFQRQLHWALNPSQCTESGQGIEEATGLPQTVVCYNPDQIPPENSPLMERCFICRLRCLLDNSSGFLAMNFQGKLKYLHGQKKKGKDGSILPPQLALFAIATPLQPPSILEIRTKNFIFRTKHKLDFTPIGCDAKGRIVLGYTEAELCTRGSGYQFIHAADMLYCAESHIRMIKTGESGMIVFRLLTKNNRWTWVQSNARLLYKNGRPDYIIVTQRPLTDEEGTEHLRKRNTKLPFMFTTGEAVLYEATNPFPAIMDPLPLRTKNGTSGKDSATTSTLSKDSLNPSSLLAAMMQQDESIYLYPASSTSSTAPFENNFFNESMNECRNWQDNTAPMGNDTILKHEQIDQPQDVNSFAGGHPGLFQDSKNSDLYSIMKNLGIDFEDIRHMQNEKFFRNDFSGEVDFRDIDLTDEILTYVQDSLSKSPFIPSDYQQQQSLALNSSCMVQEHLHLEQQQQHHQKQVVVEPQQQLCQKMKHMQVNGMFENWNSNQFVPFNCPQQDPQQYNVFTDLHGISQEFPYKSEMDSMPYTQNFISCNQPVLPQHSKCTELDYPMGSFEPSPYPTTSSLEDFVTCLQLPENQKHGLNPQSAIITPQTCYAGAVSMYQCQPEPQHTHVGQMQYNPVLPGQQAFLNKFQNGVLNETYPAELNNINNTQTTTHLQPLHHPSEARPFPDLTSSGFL
AI-2 QS modul – modulators of Vibrio harveyi AI-2 quorum sensing system; AID 2094; activity change, % at 7.5 µM; Vibrio harveyi JMH597 AI-2 luminescence/OD600 ratio, 9 h; hits give low values; strain lacks LuxN and CqsS sensors; 0 = neutral-control median; 0.4% of 300,000 active; in the data active means activity change below about -75%, passing the limit was not always enough;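 further: luminescence divided by OD600 gain over 9 h not by final OD600 alone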
NTR1 ag – agonists of human neurotensin receptor NTR1 | NTR1-U2OS beta-arrestin-GFP spot imaging, agonist mode | P30989 | activation, % at 20 µM | 0.17% of 330,000 active;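 active means activation at or above 40% of the spot to cytoplasm intensity ratio, with at least 20 cells analyzed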;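 further: 0% = DMSO without peptide and 100% = 100 nM NTR1 peptide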
H9c2 protect – protects H9c2 cardiomyocytes from peroxide injury; H2O2 injury protection, ATPLite, 2 h; protection from H2O2 cell death, % at 20 µM; 0.63% of 360,000 active;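 active means compounds giving at least 50% protection of heart cells from peroxide-induced death in the single-dose screen, raw or plate-pattern-corrected value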;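 further: 0% = DMSO wells with peroxide and 100% = DMSO wells without peroxide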
SUMO Mot1 rescue – blocks SUMOylation pathway, rescuing yeast Mot1-301 growth; S. cerevisiae Mot1-301 growth rescue, ATP luminescence, 38.5C; percent above DMSO median, 100 means doubled; 1% of 320,000 active; growth rescue, % at 18.8 µM; AID 2716;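 active means every valid replicate shows activation above 250% relative to neutral control wells; inactive means the rest, any valid replicate at or below 250%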;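 further: OY570 slx delta 5 strain wells were the positive control but not used for scaling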
GRIN3A LBD mod – NR3A (human) ligand-binding domain modulation. NR3A LBD differential scanning fluorimetry, Tm shift; 0% = protein alone, 100% = glycine-bound protein. Tm shift relative to glycine control, % at 25 µM. 2.5% of 340,000 active. AID 1259313;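 active means melting temperature shift of at least 10% of the positive control shift, at one fixed dose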
Numbers without * were called inactive. Only some compounds are listed: those with a hit (about 6.2% of all), similar ones and a draw of the others.

`O=C(Nc1cc(S(=O)(=O)Nc2ccc(Cl)cc2)ccc1N1CCCCC1)c1ccc(F)cc1Cl` gave AHR act 5, AI-2 QS modul 25, NTR1 ag 6, H9c2 protect -15, SUMO Mot1 rescue -23 and GRIN3A LBD mod 21*.
`CCOc1ccc(NC(=S)NN2C(C)CCCC2C)cc1` (stereo unspecified) gave AHR act 2, AI-2 QS modul 8, NTR1 ag 2, H9c2 protect 3, SUMO Mot1 rescue -16 and GRIN3A LBD mod 12*.
`CC(C)(C)OC(=O)NCc1ccc(CNC(=O)c2[nH]cnc2C(=O)Nc2ccccc2F)cc1` gave H9c2 protect 26.
`Brc1ccc2ncnc(Nc3cccc4ccccc34)c2c1` gave AHR act 59*, AI-2 QS modul 19, NTR1 ag 1, H9c2 protect -1, SUMO Mot1 rescue 30 and GRIN3A LBD mod -6.
Screening Cc1cc(C)nc(/N=C(\N)Nc2ccc([N+](=O)[O-])cc2)n1 returned AHR act 6, AI-2 QS modul 13, NTR1 ag 1, H9c2 protect -8, SUMO Mot1 rescue 9 and GRIN3A LBD mod -5.
O=C(c1ccccc1)c1c2c(cc3sc4ccccc4[n+]13)-c1cccc3cccc-2c13 was read as AHR act 54*, H9c2 protect -25, SUMO Mot1 rescue -39 and GRIN3A LBD mod -8.
For Cc1cc(C)nc(NC(=O)c2c(F)c(F)c(F)c(C(=O)Nc3cc(C)cc(C)n3)c2F)c1 the results were AHR act -1, AI-2 QS modul 29, NTR1 ag 2, H9c2 protect 16, SUMO Mot1 rescue -8 and GRIN3A LBD mod 0.
Clc1ccccc1-c1csc(Nc2cccnc2)n1 was read as AHR act 68*, AI-2 QS modul 15, NTR1 ag 0, H9c2 protect -6, SUMO Mot1 rescue 19 and GRIN3A LBD mod 0.
Screening O=c1[nH]c2ccccc2nc1-c1c[nH]c2ccccc12 returned AHR act 41, AI-2 QS modul 12, NTR1 ag 9, H9c2 protect -1, SUMO Mot1 rescue 132 and GRIN3A LBD mod 39*.
For CN(C)S(=O)(=O)c1cccc(NC(=O)c2cc(=O)[nH]c3ccccc23)c1 the results were AHR act 2, AI-2 QS modul -7, NTR1 ag 0, H9c2 protect 1, SUMO Mot1 rescue 318 and GRIN3A LBD mod 0.
For Oc1ccc(/C=N/Nc2cc(N3CCOCC3)nc(N3CCOCC3)n2)cc1O the results were AHR act 6, AI-2 QS modul 12, NTR1 ag 1, H9c2 protect 53*, SUMO Mot1 rescue -7 and GRIN3A LBD mod 1.
For O=C1OCC/C1=C\NCCCN/C=C1\CCOC1=O the results were H9c2 protect -1.
For O=C(/C=C/c1cccc([N+](=O)[O-])c1)OCC(=O)N1CCCCC1 the results were H9c2 protect -8.
COc1ccccc1CNc1nc(=S)[nH]c2cc(OC)c(OC)cc12 was read as AHR act 15, AI-2 QS modul 25, NTR1 ag 0, H9c2 protect -1, SUMO Mot1 rescue -5 and GRIN3A LBD mod 0.
For Cc1ccc(Nc2nc(N)c([N+](=O)[O-])c(NCc3ccco3)n2)cc1C the results were AHR act 64*, AI-2 QS modul 34, NTR1 ag 12, H9c2 protect -7, SUMO Mot1 rescue 45 and GRIN3A LBD mod -1.
CCOC(=O)c1cc2nc(Nc3ccc(OC)cc3)sc2s1 was read as AHR act 8, AI-2 QS modul 1, NTR1 ag 3, H9c2 protect -13, SUMO Mot1 rescue -8 and GRIN3A LBD mod 15*.
Screening CN1CCc2c1nc1ccccc1c2N (tested in a mixture with another compound) returned AHR act 19, AI-2 QS modul -3, NTR1 ag 0, H9c2 protect 13, SUMO Mot1 rescue -1 and GRIN3A LBD mod 0.
`Cc1c(Cl)cccc1Nc1nc(N)nc(CSc2nc3ccccc3s2)n1` gave AHR act 29, AI-2 QS modul 22, NTR1 ag 12, H9c2 protect -11, SUMO Mot1 rescue 15 and GRIN3A LBD mod 11*.
Screening COc1cc(C2Nc3cc(C)c(C)cc3NC3=C2C(=O)CC(C)(C)C3)ccc1OC(C)=O (stereo unspecified) returned AHR act 61*, NTR1 ag 2, H9c2 protect 1, SUMO Mot1 rescue -12 and GRIN3A LBD mod 1.
For O=C(Nc1nnc(Cc2ccccc2F)s1)c1ccccc1Cl the results were AHR act 9, AI-2 QS modul -7, NTR1 ag 1, H9c2 protect 6, SUMO Mot1 rescue 184 and GRIN3A LBD mod 0.
`CC(C)Oc1ccc(CNC(=S)Nc2ccccc2)cc1Cl` gave AHR act 1, AI-2 QS modul 19, NTR1 ag 0, H9c2 protect -9, SUMO Mot1 rescue 17 and GRIN3A LBD mod -3.
Screening Cc1ccc(NC(=O)CSc2nc(=O)n(CCN(C)C)c3c2CCCC3)cc1Cl returned AHR act -1, AI-2 QS modul 3, NTR1 ag 2, H9c2 protect 9, SUMO Mot1 rescue -26 and GRIN3A LBD mod 0.
Screening Cc1cc(C(=O)NN=Cc2ccc(-c3ccc(F)cc3)o2)c(C)o1 returned AHR act -3, NTR1 ag 1, H9c2 protect -2, SUMO Mot1 rescue 4 and GRIN3A LBD mod 16*.
`Cc1snc(S(=O)(=O)/C(C#N)=N/Nc2cccc(C(F)(F)F)c2)c1C#N` gave AHR act 98*, AI-2 QS modul 20, NTR1 ag 0, H9c2 protect -17, SUMO Mot1 rescue 16 and GRIN3A LBD mod 24*.
For Cc1c(N)cccc1Cl the results were H9c2 protect 3 and GRIN3A LBD mod 0.
Screening COc1ccc(CCC(=O)N/N=C/c2ccc3c(c2)OCO3)cc1 returned AHR act 34, AI-2 QS modul 16, NTR1 ag 1, H9c2 protect 8, SUMO Mot1 rescue -5 and GRIN3A LBD mod 1.
COc1ccc(CN2CCSc3sccc3C2=O)cc1 was read as AHR act 1, AI-2 QS modul 15, NTR1 ag -1, H9c2 protect 2, SUMO Mot1 rescue 22 and GRIN3A LBD mod 0.
COc1ccc(/C=N\Nc2ncc(F)c(N3CCOCC3)n2)cc1OC was read as AHR act 59*, AI-2 QS modul 23, NTR1 ag 1, H9c2 protect 22, SUMO Mot1 rescue 0 and GRIN3A LBD mod 1.
